Reference: PubChem BioAssay (NCI)
Compounds without any hit were thinned out: in the full panel of roughly 79,000, 15% have a hit. Cut-off read from the data, not from the text of the source: active = growth inhibition above about 70%; inactive = the rest.

Legend:
[1] = NCI Yeast Anticancer Drug Screen. Data for the rad50 strain (AID 155);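 note: 0% = growth of vehicle-only cultures of the same strain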; details: S. cerevisiae rad50 strain growth inhibition; at 50.0 µM; stronger effect = higher value
Outline: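 DNA repair mutant yeast, compound exposure, growth read-out; inhibition is taken relative to vehicle.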

[2] = NCI Yeast Anticancer Drug Screen. Data for the mec2-1 strain (AID 157); details: S. cerevisiae mec2-1 strain, at 50.0 µM, stronger effect = higher value
Outline: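 Cells of the genetically defined mec2-1 yeast strain are incubated with test compound. Inhibition of growth is calculated against vehicle-treated controls.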

[3] = NCI Yeast Anticancer Drug Screen. Data for the sgs1 mgt1 strain (AID 161);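 note: 0% = growth of cultures given vehicle only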; details: S. cerevisiae sgs1 mgt1 strain, at 50.0 µM, stronger effect = higher value
Outline: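 Test agents were incubated with a DNA-repair-mutant yeast strain. Growth was then read and compared against vehicle-treated controls.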

[4] = NCI Yeast Anticancer Drug Screen. Data for the cln2 rad14 strain (AID 165);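 note: 0% = growth equal to vehicle treated cultures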; details: S. cerevisiae cln2 rad14 strain, at 50.0 µM, stronger effect = higher value
Outline: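 The screen exposed genetically defined yeast (cln2 rad14) to test compounds and scored growth inhibition relative to vehicle-treated controls.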

[5] = NCI Yeast Anticancer Drug Screen. Data for the bub3 strain (AID 167); details: S. cerevisiae bub3 mutant strain, at 50.0 µM, stronger effect = higher value
Outline: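 In this screen, a yeast mutant lacking normal mitotic checkpoint function is challenged with compound. Relative growth versus vehicle gives the inhibition value.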

[6] = NCI Yeast Anticancer Drug Screen. Data for the mlh1 rad18 strain (AID 175); details: S. cerevisiae mlh1 rad18 strain growth inhibition; at 50.0 µM; stronger effect = higher value
Outline: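 Compound-treated yeast growth, normalised to vehicle controls. Strain bears defined DNA repair mutations.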

Measured: growth inhibition

CSc1nc(Br)nc2c1ncn2C1CC(Oc2ccc(C)cc2)C(COc2ccc(C)cc2)O1 (stereo unspecified)
inactive: [1] 13.4% | [2] 4.3% | [3] 22.1% | [4] 18.6% | [5] 17.1% | [6] -23.8%

CCCNS(C)(=O)=O
inactive: [1] 7.25% | [2] 1.2% | [3] 10.2% | [4] 3.15% | [5] 11.1% | [6] 3.6%

CCC/C=N/NS(=O)(=O)c1ccc(C)cc1
inactive: [1] 32.1% | [2] 15.7% | [3] 30.8% | [4] 11.8% | [5] -29.9% | [6] 12.6%

Cc1ccc(S(=O)(=O)N/N=C/C(O)C(O)C(O)C(O)CO)cc1 (stereo unspecified)
inactive: [1] 5.9% | [2] -5.15% | [3] -14.8% | [4] -34.1% | [5] -8.45% | [6] 12.3%

OC(C1=NNC(C(O)c2ccccc2)=NN1)c1ccccc1 (stereo unspecified)
inactive: [1] -29% | [2] 4.7% | [3] 22% | [4] -20.4% | [5] -2.45% | [6] 5.8%

Nc1ccnc(Sc2ncccc2[N+](=O)[O-])n1
inactive: [1] 1.2% | [2] -8.15% | [3] -5.75% | [4] -47.8% | [5] 7.8% | [6] 1.3%

CN(C)C=NCC(O)c1ccccc1 (stereo unspecified)
inactive: [1] 13.3% | [2] 15% | [3] 0% | [4] -3% | [5] -21.2% | [6] -22.1%

CN=C1SC(C)(C)NN1C
inactive: [1] 9.2% | [2] 1.85% | [3] 4.35% | [4] -32% | [5] -6.4% | [6] 12.8%

C=CCNc1ccc(Cl)cc1Cl
inactive: [1] -3.5% | [2] -6.25% | [3] -21.9% | [4] -54.4% | [5] -8.75% | [6] 12.6%

C=C(Cl)C(=O)O
inactive: [1] -11.3% | [2] -20.2% | [3] 18.9% | [4] -0.55% | [5] -25.4% | [6] -7.55%

CCCCCCN(CCCCCC)C1=CC(=O)C(=O)c2ccccc21
inactive: [1] 52.9% | [2] 31.8% | [3] 48.4% | [4] 60% | [5] 35.1% | [6] 54.2%

BrC/C(=N\N1CCCCC1)c1ccc(Br)cc1
inactive: [1] 6.55% | [2] -7.95% | [3] -8.05% | [4] 24.6% | [5] 16.6% | [6] 14%

Cc1ccc(S(=O)(=O)Nc2ccccc2-c2nc3ccc([N+](=O)[O-])cc3c(=O)o2)cc1
inactive: [1] 35.6% | [2] 36.2% | [3] 22.1% | [4] 1.1% | [5] 11.8% | [6] 45.2%

CC(=O)O[C@@H]1C[C@]2(C)[C@@H](C(C)=O)CC[C@H]2[C@@H]2CCC3=CC(=O)CC[C@]3(C)[C@H]21
inactive: [1] -7.5% | [2] -8.25% | [3] -23% | [4] 11.4% | [5] -10.4% | [6] 13.2%

C=C(C(=O)O)C(=O)O
inactive: [1] -14.4% | [2] -3.6% | [3] -2.2% | [4] 4.35% | [5] 2% | [6] -4.7%

CC(=O)/C(=C\c1ccc(/C=C(\C(C)=O)C(=O)CCN(C)C)cc1)C(=O)CCN(C)C
inactive: [1] 38.6% | [2] 58.5% | [3] 7.05% | [4] 5% | [5] 5.65% | [6] -19.6%

O=C(COc1ccc(Cl)cc1Cl)Nc1ccc2ccccc2c1S(=O)(=O)O
inactive: [1] 6.45% | [2] 2.2% | [3] 12.5% | [4] -5.95% | [5] 8.4% | [6] 3.6%

CC(C)(C)/C(=N\[N+](C)(C)C)c1ccccc1
inactive: [1] 7.85% | [2] 6.4% | [3] 0.4% | [4] -1.3% | [5] 6.8% | [6] 10.6%

O=C(N/N=C1\CCc2ccccc2C1)N/N=C1\CCc2ccccc2C1
inactive: [1] 20.4% | [2] 17.1% | [3] 11.7% | [4] -5.85% | [5] -18.9% | [6] 9.6%

CC(C)CC(N)C(=O)NC(Cc1c[nH]c2ccccc12)C(N)=O (stereo unspecified)
inactive: [1] -8.85% | [2] 3.35% | [3] 18.1% | [4] -2.4% | [5] 22.4% | [6] 10.5%

CCOC(=O)c1cc(C)nc(Cl)c1C#N
inactive: [1] 6.3% | [2] 12.8% | [3] 7.9% | [4] 13.7% | [5] 21.1% | [6] 12.4%

NC(Cc1ccccc1)(C(=O)O)C(=O)O
inactive: [1] -12.7% | [2] 1.45% | [3] -11.4% | [4] -31.8% | [5] -22.1% | [6] 15.7%

CCS(=O)(=O)CCNC(=O)NS(=O)(=O)c1ccc(C)cc1
inactive: [1] -2.2% | [2] -7.85% | [3] -11.8% | [4] -1.2% | [5] 7.7% | [6] 0.9%

CC(SC(=S)Nc1ccc(Cl)cc1)C(=O)O (stereo unspecified)
inactive: [1] 39.5% | [2] 1.15% | [3] 24.8% | [4] -42% | [5] 4.8% | [6] 12.3%

CCN(CC)C(=O)C1Cc2ccccc2N(C)C1 (stereo unspecified)
inactive: [1] -16.6% | [2] -8.5% | [3] -10.4% | [4] -41.5% | [5] 3.05% | [6] -2.85%

O=C(O)CCSCc1ccc(I)cc1
inactive: [1] 35.1% | [2] 35.5% | [3] 54% | [4] 34.2% | [5] 47.6% | [6] 37.3%

CCCCOB1OC(c2ccccc2)(c2ccccc2)c2ccccc2C(c2ccccc2)(c2ccccc2)O1
inactive: [1] 31.1% | [2] 3.65% | [3] 27.2% | [4] 3.85% | [5] -2.1% | [6] 22.6%

O=c1c([OH2+])c(-c2ccc(O)cc2[O-])oc2cc(O)cc([O-])c12.O=c1c([OH2+])c(-c2ccc(O)cc2[O-])oc2cc(O)cc([O-])c12.[Ti+4]
inactive: [1] -43.4% | [2] 27.2% | [3] 7.95% | [4] 8.2% | [5] 2.55% | [6] 10.2%

CCOc1ccc(Nc2ccc3c(O)cc(S(=O)(=O)O)cc3c2)cc1
inactive: [1] 0.9% | [2] -7.35% | [3] -5.75% | [4] -20.4% | [5] 38.5% | [6] 12.8%

CCN(CC)c1cc2c(cc1Br)-c1ccccc1C2=O
inactive: [1] 4% | [2] -2.9% | [3] 5.7% | [4] 52.2% | [5] 7.95% | [6] 36%

Nc1ccc(Cl)c(N)c1
inactive: [1] 9.1% | [2] 26.4% | [3] 18.2% | [4] 20.1% | [5] 14.9% | [6] 21.9%

FC(F)(F)C1(F)C(F)(F)C(F)(F)C(F)(F)C(F)(F)C1(F)F
inactive: [1] 16.3% | [2] -39.1% | [3] -4.95% | [4] -96.2% | [5] -24.1% | [6] 27.9%

CNC(=O)OCc1c(COC(=O)NC)c(C)n(-c2ccc(OC)cc2)c1C
inactive: [1] 20.9% | [2] 3.55% | [3] 42.1% | [4] 15.8% | [5] 31.3% | [6] 42.8%

CC1=C(C)Cc2c(-c3ccccc3)oc(-c3ccccc3)c2C1
inactive: [1] -13.3% | [2] -12.4% | [3] 0.7% | [4] 25.8% | [5] -7.95% | [6] -16.4%

CN(C)c1ccc(/C=N\N=C\c2ccco2)cc1
inactive: [1] 7.65% | [2] -3.2% | [3] 22.6% | [4] -40.2% | [5] -7.55% | [6] 10.1%

CN(C)C1CS(=O)(=O)OC2=C1COCC2 (stereo unspecified)
inactive: [1] -16.4% | [2] 9.8% | [3] -0.7% | [4] -3.8% | [5] 15.8% | [6] 2.55%

CCCCCCC(=O)C(N)Cc1ccccc1 (stereo unspecified)
inactive: [1] 0.45% | [2] -27.1% | [3] 3.7% | [4] 8.2% | [5] -1.1% | [6] 20%

COc1ccc(C(c2cc(OC)c(OC)c(OC)c2)N2C(=O)CCC2C(=O)O)cc1 (stereo unspecified)
inactive: [1] -21.6% | [2] -13.6% | [3] -16.6% | [4] -11.8% | [5] -4.15% | [6] -8.3%

ClNc1nc(NCl)nc(NCl)n1
inactive: [1] -17.7% | [2] -25.8% | [3] -5.1% | [4] 2% | [5] -9.8% | [6] -19.1%

COC1=CC(=O)C(C(C)=O)=C(O)C1=O
inactive: [1] 0.05% | [2] -7.95% | [3] -6.5% | [4] 4.7% | [5] -5.6% | [6] -4.05%

CC1(C)CC(C2CC(C)(C)CC(C)(C)[C@H]2O)[C@@H](O)C(C)(C)C1 (stereo partly specified)
inactive: [1] -17.3% | [2] -2.3% | [3] -2.1% | [4] -13.2% | [5] -25.8% | [6] -19.9%
